Structures are written as SMILES. Values without a mark were called inactive. For some assays here: Potency and affinity values are given separately. The source made the active and inactive calls. Unless noted, the rule behind the calls is not given here.

Test [1] is described as follows: antimalarial activity against Dd2 strain (AID 2302;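 active = growth inhibition above 50% at the single 2 µM test dose, taken to imply half-maximal potency below 2 µM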;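 note: 0% = DMSO untreated growth and 100% = chloroquine plus artemisinin killed control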). The following applies: P. falciparum Dd2 in RBCs, LDH growth readout, 72 h; at 2 µM; active compounds read high.
Test [2] can be described thus: HepG2 cytotoxicity, primary screen, cytotoxicity control for P. falciparum antimalarial project, cell-based, ATP luminescence (AID 2303;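 active = inhibition above 50%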;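 note: 0% = DMSO wells and 100% = digitonin-killed cells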). The following applies: HepG2 viability, 24-48 h, at 10 µM, active compounds read high.
For test [3], the target named is L-lactate dehydrogenase (Plasmodium falciparum (isolate CDC / Honduras)) (UniProt Q27743). As to the kind of experiment: PfLDH activity inhibition – cell lysate, 3D7 strain, counter-screen for P. falciparum growth inhibition project (AID 2304).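 Note: 0% = vehicle and 100% = reference inhibitor.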 The following applies: P. falciparum 3D7 crude extract, LDH APAD/NBT absorbance; at 2 µM; active compounds read high. For orientation: A counterscreen serves to expose hits that act by an unwanted route or on another target.

The nature of test [4]: inhibition of 3D7 malaria parasite growth – strain 3D7 (AID 2306).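 Note: 0% = DMSO wells and 100% = chloroquine plus artemisinin control wells.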 The following applies: P. falciparum 3D7 erythrocytic growth, LDH absorbance, 72 h; at 2 µM; active compounds read high.
Test [5] addresses Calcium-dependent protein kinase 1 (Plasmodium falciparum (isolate 3D7)) (UniProt P62344). The experiment in a line: PfCDPK1 kinase inhibitors, biochemical, TCAMS library (AID 1159585; cut-off not given, nearly all actives have IC50 up to about 0.98 µM;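 note: inhibitors leave more ATP so luminescence rises with inhibition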). The following applies: recombinant PfCDPK1, Kinase-Glo ATP depletion luminescence. (In general: In Kinase-Glo more light means more ATP remaining.)
Test [6] addresses Plasmodium falciparum protein kinase 6 (PK6, PF3D7_1337100) (UniProt Q8IDW1). The experiment in a line: PfPK6 kinase inhibitors, biochemical, TCAMS library (AID 1159586). As to conditions: recombinant PfPK6, Kinase-Glo ATP depletion luminescence.
The target in test [7] is Protein kinase 7 (PK7), Plasmodium falciparum 3D7 (PF3D7_0213400) (UniProt Q7YTF7). As to the kind of experiment: inhibition of Plasmodium PK7 catalytic activity – biochemical, TCAMS antimalarial set, Kinase-Glo luminescence (AID 1159587). The following applies: recombinant PfPK7, Kinase-Glo ATP depletion luminescence.
The target in test [8] is Calcium-dependent protein kinase 4 (Plasmodium falciparum (isolate 3D7)) (UniProt Q8IBS5). As to the kind of experiment: PfCDPK4 kinase inhibitors, biochemical, TCAMS library (AID 1159588; cut-off not given, nearly all actives have IC50 up to about 0.91 µM). The following applies: recombinant PfCDPK4, Kinase-Glo ATP depletion luminescence.
Sequence of Calcium-dependent protein kinase 4 (Plasmodium falciparum (isolate 3D7)) (Q8IBS5 whole entry, looked up): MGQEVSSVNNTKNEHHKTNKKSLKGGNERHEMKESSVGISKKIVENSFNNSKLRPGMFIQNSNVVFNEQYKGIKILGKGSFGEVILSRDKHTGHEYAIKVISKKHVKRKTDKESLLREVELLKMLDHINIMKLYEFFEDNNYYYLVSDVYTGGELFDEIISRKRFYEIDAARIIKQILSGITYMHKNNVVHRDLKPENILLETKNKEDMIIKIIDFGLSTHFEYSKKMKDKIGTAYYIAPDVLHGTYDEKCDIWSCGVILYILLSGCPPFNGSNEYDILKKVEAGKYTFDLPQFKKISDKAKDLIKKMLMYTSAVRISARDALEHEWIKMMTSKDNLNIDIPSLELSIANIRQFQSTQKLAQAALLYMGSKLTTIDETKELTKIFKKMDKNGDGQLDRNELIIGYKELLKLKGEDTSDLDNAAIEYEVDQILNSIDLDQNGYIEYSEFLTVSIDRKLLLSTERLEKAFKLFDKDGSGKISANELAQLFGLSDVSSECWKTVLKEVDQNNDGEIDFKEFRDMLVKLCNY

Sequence of L-lactate dehydrogenase (Plasmodium falciparum (isolate CDC / Honduras)) (Q27743 whole entry, looked up): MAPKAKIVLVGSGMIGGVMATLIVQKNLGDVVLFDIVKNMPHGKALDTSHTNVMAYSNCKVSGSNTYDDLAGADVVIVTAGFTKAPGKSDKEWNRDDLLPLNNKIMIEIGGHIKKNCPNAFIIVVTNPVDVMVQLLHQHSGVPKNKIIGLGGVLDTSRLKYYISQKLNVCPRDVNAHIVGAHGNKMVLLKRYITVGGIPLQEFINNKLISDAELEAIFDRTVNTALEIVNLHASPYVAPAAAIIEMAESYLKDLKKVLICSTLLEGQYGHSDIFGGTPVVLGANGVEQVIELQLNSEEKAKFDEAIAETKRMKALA
Sequence of Calcium-dependent protein kinase 1 (Plasmodium falciparum (isolate 3D7)) (P62344 whole entry, looked up): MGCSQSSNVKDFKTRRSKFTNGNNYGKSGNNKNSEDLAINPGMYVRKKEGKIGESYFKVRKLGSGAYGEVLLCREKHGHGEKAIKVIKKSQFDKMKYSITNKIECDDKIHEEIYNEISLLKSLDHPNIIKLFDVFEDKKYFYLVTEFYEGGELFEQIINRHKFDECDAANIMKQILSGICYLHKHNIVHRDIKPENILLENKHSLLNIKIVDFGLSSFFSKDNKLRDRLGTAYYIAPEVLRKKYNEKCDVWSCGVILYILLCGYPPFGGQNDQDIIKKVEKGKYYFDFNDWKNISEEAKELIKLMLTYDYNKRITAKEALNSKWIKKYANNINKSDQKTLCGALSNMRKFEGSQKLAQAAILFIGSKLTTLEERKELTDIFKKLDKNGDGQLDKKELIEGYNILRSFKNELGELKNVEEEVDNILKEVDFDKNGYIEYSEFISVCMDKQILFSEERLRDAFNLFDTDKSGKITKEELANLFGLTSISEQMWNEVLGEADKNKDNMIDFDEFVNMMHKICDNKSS
Sequence of Protein kinase 7 (PK7), Plasmodium falciparum 3D7 (PF3D7_0213400) (Q7YTF7 1-343): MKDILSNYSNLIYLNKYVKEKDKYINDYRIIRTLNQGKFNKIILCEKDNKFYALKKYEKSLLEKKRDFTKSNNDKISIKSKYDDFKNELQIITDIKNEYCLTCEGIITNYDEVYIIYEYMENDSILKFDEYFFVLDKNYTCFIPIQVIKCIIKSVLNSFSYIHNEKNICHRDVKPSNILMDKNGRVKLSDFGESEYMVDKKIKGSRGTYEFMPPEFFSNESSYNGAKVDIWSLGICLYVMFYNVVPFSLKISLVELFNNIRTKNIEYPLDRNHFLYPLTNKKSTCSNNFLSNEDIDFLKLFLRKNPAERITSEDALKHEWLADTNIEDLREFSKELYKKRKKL
Sequence of Plasmodium falciparum protein kinase 6 (PK6, PF3D7_1337100) (Q8IDW1 1-305): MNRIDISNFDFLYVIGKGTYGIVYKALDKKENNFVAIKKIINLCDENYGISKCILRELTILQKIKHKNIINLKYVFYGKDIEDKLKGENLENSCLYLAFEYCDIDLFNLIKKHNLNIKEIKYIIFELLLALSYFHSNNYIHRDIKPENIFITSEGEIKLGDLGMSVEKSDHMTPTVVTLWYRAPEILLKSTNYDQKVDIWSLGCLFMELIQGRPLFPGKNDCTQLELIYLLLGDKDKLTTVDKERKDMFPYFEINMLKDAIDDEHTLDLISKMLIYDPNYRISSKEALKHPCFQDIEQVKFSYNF

One may read the inhibition as the drop in the measured response relative to a control, in per cent. `CC(C)NCc1ccc(-c2ccc(NC(=O)c3ccc(Cl)cc3)cc2)cc1`: the growth inhibition in test [1] was 8%; in test [4], 90% (active). For the same compound, the values for the inhibition in test [2] and in test [3] were 60% (active) and 3%, respectively. In addition, the result in test [5], in test [6], in test [7] and in test [8] was inactive.
Consider `CCNc1cc(C)nc(Nc2ccc(NC(=O)c3ccccc3Br)cc2)n1`, for which the growth inhibition in test [1] is 56% (active); in test [4] it was 100% (active). The inhibition in test [2] is 46%; in test [3], -3%. Besides, the outcome in test [5], in test [6], in test [7] and in test [8] was inactive.
Regarding `CC(C)(CNCc1cc(Cl)cc(Cl)c1)c1nc(-c2ccc(Cl)c(O)c2)c(-c2ccnc(N)n2)[nH]1`, the growth inhibition in test [1] is 2%; in test [4], 92% (active). The values for the inhibition in test [2] and in test [3] were 54% (active) and -1%, respectively. Moreover, the result in test [5], in test [6], in test [7] and in test [8] was inactive.
`CCOc1cc(Cc2cnc(N)nc2N)cc(OCC)c1O`: the growth inhibition is -1% in test [1] and 89% (active) in test [4]. Moreover, the inhibition in test [2] is 6%; in test [3], 3%. The result in test [5], in test [6], in test [7] and in test [8] was inactive.
As to `CC(C)C(=O)NC(c1ccc(N(C)C)cc1)c1cc(Cl)c2cccnc2c1O` (configuration not stated), the figures for the growth inhibition in test [1] and in test [4] were 64% (active) and 87% (active), respectively. Besides, the inhibition was 61% (active) in test [2] and 2% in test [3]. The result in test [5], in test [6], in test [7] and in test [8] was inactive.
With `Cc1c(Cl)ccc2sc(N3CCN(C(=O)c4ccc([N+](=O)[O-])o4)CC3)nc12`, the growth inhibition in test [1] is 93% (active); in test [4], 96% (active). The figures for the inhibition in test [2] and in test [3] were -2% and 3%, respectively. Also, the outcome in test [5], in test [6], in test [7] and in test [8] was inactive.
On to `Cc1cc(NC(=O)NCCN2CCC(NS(=O)(=O)c3ccc(C(F)(F)F)cc3)C2)c2ccccc2n1` (configuration not stated), for which the figures for the growth inhibition in test [1] and in test [4] were 39% and 96% (active), respectively. For the same compound, the inhibition in test [2] was 15%; in test [3] it was -3%. The result in test [5], in test [6], in test [7] and in test [8] was inactive.
As for `Cc1cccc2[nH]c(-c3ccc(-c4cccc(NC(=O)NCc5cccc(F)c5)c4)s3)nc12`, the growth inhibition was 8% in test [1] and 88% (active) in test [4]. Moreover, the inhibition was 24% in test [2] and -2% in test [3]. For the same compound, the result in test [5], in test [6], in test [7] and in test [8] was inactive.
For `CCNc1cc(C(=O)N[C@@H](Cc2ccccc2)[C@H](O)CNCCC(C)(C)C)c(F)c(N2CCCCS2(=O)=O)c1`, the growth inhibition was 93% (active) in test [1] and 98% (active) in test [4]. Besides, the inhibition in test [2] and in test [3] was 2% throughout. Further, the outcome in test [5], in test [6], in test [7] and in test [8] was inactive.
In the case of `Nc1ncnc2cc(-c3cccc(NC(=O)Nc4ccccc4)c3)sc12`, the growth inhibition in test [1] is 33%; in test [4], 94% (active). The values for the inhibition in test [2] and in test [3] were 4% and 9%, respectively. The result in test [5], in test [6], in test [7] and in test [8] was inactive.
With `Cc1ccc(O)cc1Nc1ccnc2ccc(-c3cccc(CNCCN(C)C)c3)cc12`, the growth inhibition is 46% in test [1] and 100% (active) in test [4]. Moreover, the inhibition in test [2] was -7%; in test [3], -3%. The result in test [5], in test [6], in test [7] and in test [8] was inactive.
Turning to `Cc1nc(-c2nc(NCc3ccccn3)ncc2-c2ccsc2)sc1C`, the growth inhibition in test [1] is 87% (active); in test [4], 92% (active). Further, the inhibition is -2% in test [2] and 4% in test [3]. The result in test [5], in test [6], in test [7] and in test [8] was inactive.
As for `FC(F)(F)c1cnc(Sc2nnc(-c3ccncc3)o2)c(Cl)c1`, the growth inhibition in test [1] and in test [4] was 96% (active) throughout. Moreover, the inhibition in test [2] is 10%; in test [3] it was 1%. The outcome in test [5], in test [6], in test [7] and in test [8] was inactive.
In the case of `COc1ccc(C(=O)NC(c2ccc(Cl)cc2Cl)c2cc(Cl)c3cccnc3c2O)cc1` (configuration not stated), the values for the growth inhibition in test [1] and in test [4] were 48% and 84% (active), respectively. Further, the values for the inhibition in test [2] and in test [3] were 46% and 2%, respectively. Also, the result in test [5], in test [6], in test [7] and in test [8] was inactive.
For `COc1ccc(NC(=O)CCNc2cc(C)nc(NCCc3ccc(F)cc3)n2)cc1`, the growth inhibition is 3% in test [1] and 98% (active) in test [4]. Also, the values for the inhibition in test [2] and in test [3] were 27% and 1%, respectively. The outcome in test [5], in test [6], in test [7] and in test [8] was inactive.
Take `Oc1ccc2ccccc2c1CNC1CCCCCC1`: the growth inhibition in test [1] is 33%; in test [4], 83% (active). For the same compound, the inhibition is 9% in test [2] and 5% in test [3]. Moreover, the outcome in test [5], in test [6], in test [7] and in test [8] was inactive.
Turning to `CC(=O)Nc1ccc(S(=O)(=O)Nc2ccc(Nc3nc(C)cc(N(C)C)n3)cc2)cc1`, the growth inhibition in test [1] was 22%; in test [4], 100% (active). Besides, the inhibition in test [2] was -2%; in test [3], -1%. In addition, the result in test [5], in test [6], in test [7] and in test [8] was inactive.
Consider `COc1ccc(-c2ccc(NC(=O)c3cccc(Cl)c3)cc2)cc1CN1CCCC1`, for which the growth inhibition in test [1] was 84% (active); in test [4], 100% (active). The inhibition in test [2] was 35%; in test [3], 4%. Also, the result in test [5], in test [6], in test [7] and in test [8] was inactive.
For the compound `CN(c1ccc(NC(=O)Nc2cc(C(C)(C)C)on2)cc1)c1ccnc(NCCOC(=O)Nc2cc(C(C)(C)C)on2)n1`, the results for the growth inhibition in test [1] and in test [4] were 54% (active) and 102% (active), respectively. Further, the inhibition is 59% (active) in test [2] and 4% in test [3]. Also, the result in test [5], in test [6], in test [7] and in test [8] was inactive.

These data come from PubChem BioAssay.
